Source: PubChem BioAssay (NCATS)
Values joined by “and” are separate entries in the source; they are usually repeats but may differ in a detail not shown here. Equal values may be shown once. Inconclusive results are not listed. Active and inactive are the calls of the source. Unless noted, calls follow the shape of the dose curve; as a rule, active = well fitted inhibition curve with a large enough effect; inconclusive = small, poorly fitted or top-dose-only effect; inactive = flat fitted curve, though single readings scatter.

Legend:
[1] = Drug repurposing screens with cells derived from glioblastoma tumor samples (AID 1345199); conditions: GBM patient neurospheres viability, ATP luminescence, 48 h; also: nearly all actives have a fitted effect of over 40% in size; also: potency is read from the fitted curve at half-maximal effect; as to activity, negative = cell killing: % is scaled to controls: 0 for no effect and ±100 for the full control effect
How it was run: (§1)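 Primary testing used CD133+ neurospheres from four GBM patients, seven concentrations, 48 h exposure and ATP-based viability; confirmation added three slower-growing patient lines.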

astro = control astrocytes; experiment: as above; conditions: viability, ATP luminescence, 48 h; series mostly up to 45.9 µM
How it was run: as §1

[2] = biological target: Nuclear receptor subfamily 1 group I member 2 (Rattus norvegicus) (UniProt Q9R1A7); experiment: qHTS assay for small molecule activators of the rat pregnane X receptor (rPXR) signaling pathway (AID 651751; call rule not given here; also: 0% is about no effect); conditions: rPXR reporter cells, luciferase (One-Glo), 24 h
[3] = qHTS assay for small molecule activators of the human pregnane X receptor (PXR) signaling pathway (AID 720659; call rule not given here; also: 0% is about no effect); conditions: DPX-2 HepG2 CYP3A4-luciferase, 24 h; series mostly up to 92.3 µM
[4] = at 45.9 µM (top of the series), tumour line B
[5] = at 45.9 µM (top of the series), tumour line D
[6] = at 46.1 µM (top of the series), tumour line C
[7] = at 46 µM (top of the series), tumour line A
[8] = at 20 µM (top of the series), tumour line C
[9] = at 21.2 µM (top of the series), tumour line B
[10] = at 21.2 µM (top of the series), tumour line D

Chain of Nuclear receptor subfamily 1 group I member 2 (Rattus norvegicus) (Q9R1A7 whole entry, looked up): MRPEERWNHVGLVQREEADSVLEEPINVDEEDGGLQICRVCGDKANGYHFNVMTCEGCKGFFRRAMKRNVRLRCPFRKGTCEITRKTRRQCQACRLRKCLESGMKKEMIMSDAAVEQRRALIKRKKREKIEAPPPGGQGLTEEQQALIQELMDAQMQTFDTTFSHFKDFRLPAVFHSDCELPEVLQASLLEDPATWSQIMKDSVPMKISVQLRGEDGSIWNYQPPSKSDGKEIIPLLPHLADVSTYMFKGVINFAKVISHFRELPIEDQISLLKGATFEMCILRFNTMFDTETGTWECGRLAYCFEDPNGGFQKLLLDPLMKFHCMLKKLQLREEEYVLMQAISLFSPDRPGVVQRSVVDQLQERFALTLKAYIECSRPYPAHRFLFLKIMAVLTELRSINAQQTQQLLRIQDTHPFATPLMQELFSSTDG

CN(C)CCOC(C)(c1ccccc1)c1ccccn1 (stereo unspecified)
active: Potency ([1]; tumour line A) 15.8 µM
inactive: activity, negative = cell killing [1, 4] -6.13% | activity, negative = cell killing [1, 5] -4.11% | activity, negative = cell killing [1, 6] -0.022% | Potency (astro) | max response [2] 2.43% | outcome [3]

CCC(=O)Nc1ccc(O)cc1
inactive: activity, negative = cell killing [1, 4] -16% | activity, negative = cell killing [1, 5] -0.42% | activity, negative = cell killing [1, 7] -15.2% | activity, negative = cell killing [1, 6] -16.9% | Potency (astro)

OCc1cc(C(O)CNCCCCCCOCCCCc2ccccc2)ccc1O (stereo unspecified)
active: Potency ([1]; tumour line A) 7.08 µM | Potency ([1]; tumour line B) 20 µM | Potency ([1]; tumour line D) 20 µM | Potency (astro) 11.2 µM
inactive: activity, negative = cell killing [1, 6] 2.29%

CSc1ccc2c(c1)N(CCC1CCCCN1C)c1ccccc1S2 (stereo unspecified)
active: Potency ([1]; tumour line A) 2.82 µM | Potency ([1]; tumour line B) 20 µM | Potency ([1]; tumour line D) 5.01 µM | Potency (astro) 20 µM
inactive: activity, negative = cell killing [1, 6] -0.209%

O=C(O)[C@H](O)c1ccccc1
inactive: activity, negative = cell killing [1, 4] -2.7% | activity, negative = cell killing [1, 5] 3.57% | activity, negative = cell killing [1, 6] 1.65% | Potency (astro)

Cc1cccc(Nc2cc(Cl)nc(SCC(=O)O)n2)c1C
inactive: activity, negative = cell killing [1, 4] -5.07% | activity, negative = cell killing [1, 5] -15.1% | activity, negative = cell killing [1, 7] -33.3% | activity, negative = cell killing [1, 6] 0.18% | Potency (astro) | max response [2] -4.85% | outcome [3]

C[C@H]1O[C@@H](n2cc(F)c(=O)[nH]c2=O)[C@H](O)[C@@H]1O
inactive: activity, negative = cell killing [1, 4] -19.9% | activity, negative = cell killing [1, 5] -17.4% | activity, negative = cell killing [1, 7] -26.5% | activity, negative = cell killing [1, 6] 3.86% | Potency (astro)

O=c1cc(CO)occ1O
inactive: activity, negative = cell killing [1, 4] -1.08% and -4.58% | activity, negative = cell killing [1, 5] 14.9% and -7.17% | activity, negative = cell killing [1, 7] -25.5% and -9.07% | activity, negative = cell killing [1, 6] -15.8% and 18.8% | Potency (astro)

CCN(CC)C(=O)Nc1ccc(OCC(O)CNC(C)(C)C)c(C(C)=O)c1 (stereo unspecified)
inactive: activity, negative = cell killing [1, 4] -20.9% | activity, negative = cell killing [1, 5] 0.286% | activity, negative = cell killing [1, 6] -24.6% | Potency (astro)

C#CCN(C)Cc1ccccc1
inactive: activity, negative = cell killing [1, 8] -8.08% | activity, negative = cell killing [1, 9] -12.4% | activity, negative = cell killing [1, 10] -7.66% | activity, negative = cell killing ([1]; at 21.3 µM (top of the series), tumour line A) -32.1% | Potency (astro)

Nc1ccc(S(=O)(=O)Nc2ccccc2)cc1
inactive: activity, negative = cell killing [1, 4] 11.7% | activity, negative = cell killing [1, 5] -2.38% | activity, negative = cell killing [1, 6] -16.6% | Potency (astro)

CC(=O)Nc1ccc(/C=N/NC(N)=S)cc1
inactive: activity, negative = cell killing [1, 4] -6.76% and -4.79% | activity, negative = cell killing [1, 5] -13.7% and -15.9% | activity, negative = cell killing [1, 7] -28.2% | activity, negative = cell killing [1, 6] -27.6% and -20.2% | Potency (astro)

NC(=O)c1ncn([C@@H]2O[C@H](CO)[C@@H](O)[C@H]2O)n1
inactive: activity, negative = cell killing [1, 4] -11% | activity, negative = cell killing [1, 5] -8.98% | activity, negative = cell killing [1, 7] -27.6% | activity, negative = cell killing [1, 6] -10.2% | Potency (astro) | max response [2] -13.6% | outcome [3]

Cc1c(O)cccc1C(=O)N[C@@H](CSc1ccccc1)[C@H](O)CN1C[C@H]2CCCC[C@H]2C[C@H]1C(=O)NC(C)(C)C
inactive: activity, negative = cell killing [1, 6] 0.268%
active: Potency ([1]; tumour line A) 6.31 µM | Potency ([1]; tumour line B) 11.2 µM | Potency ([1]; tumour line D) 20 µM | Potency (astro) 35.5 µM

Nc1ccc(S(=O)(=O)Nc2nccs2)cc1
inactive: activity, negative = cell killing [1, 4] -4.74% | activity, negative = cell killing [1, 5] -5.75% | activity, negative = cell killing [1, 7] -21.1% | activity, negative = cell killing [1, 6] -7.84% | Potency (astro) | max response [2] -1.7% | outcome [3]

Cn1c(=O)c2c(ncn2CC2OCCO2)n(C)c1=O
inactive: activity, negative = cell killing [1, 4] -0.596% | activity, negative = cell killing [1, 5] -3.46% | activity, negative = cell killing [1, 7] -20.3% | activity, negative = cell killing [1, 6] -4.14% | Potency (astro)

CC(=O)c1ccc2c(c1)N(CCCN(C)C)c1ccccc1S2
inactive: activity, negative = cell killing [1, 8] -20.2% | activity, negative = cell killing [1, 9] -19.6% | Potency (astro)
active: Potency ([1]; tumour line A) 10 µM

CN1CCOC(c2ccccc2)c2ccccc2C1 (stereo unspecified)
inactive: activity, negative = cell killing [1, 8] 10.6% | activity, negative = cell killing [1, 9] -10.4% | activity, negative = cell killing [1, 10] -4.89% | Potency (astro)

CC(C)(C)C(=O)NCCCC(=O)O
inactive: activity, negative = cell killing [1, 4] -17.2% | activity, negative = cell killing [1, 5] -2.84% | activity, negative = cell killing [1, 6] -20.2% | Potency (astro)

CCN(CC)C(C)CN1c2ccccc2Sc2ccccc21 (stereo unspecified)
active: Potency ([1]; tumour line A) 10 µM
inactive: activity, negative = cell killing [1, 8] -5.52% | activity, negative = cell killing [1, 9] -16.2% | Potency (astro)

c1ccc(CN(CC2=NCCN2)c2ccccc2)cc1
inactive: activity, negative = cell killing [1, 4] -15.8% | activity, negative = cell killing [1, 5] -19.1% | activity, negative = cell killing [1, 6] -20.7% | Potency (astro)

Cc1cc(CC(=O)O)n(C)c1C(=O)c1ccc(Cl)cc1
inactive: activity, negative = cell killing [1, 4] -19.5% and -0.106% | activity, negative = cell killing [1, 5] -15.6% and -2.2% | activity, negative = cell killing [1, 6] -19.2% and -21.6% | Potency (astro) | max response [2] -6.77% | outcome [3]
